Screening data from PubChem BioAssay.
Most compounds without a hit are left out; they make up all but 7.4% or so of the library.
Luc counter = Kinase-Glo luciferase inhibition (counter-screen). Q27757. Kinase-Glo luciferase, ATP luminescence, 8 min. Potency, µM (top dose mostly 38.3 µM), without a hit: at the highest dose activity change, negative = inhibition, usual class: inhibitors. hit rate 0.28% among 200,000. AID 1379; further: on the % scale 0 is the no-effect control and ±100 the full control effect; nearly all actives have a fitted effect of over 60% in size
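Luminescence was the read-out, taken after 8-minute incubation at ambient temperature. Luciferase turned over luciferin with 10 uM ATP in imidazole pH 7.2 buffer containing KCl, MgCl2, Tween 20 and BSA.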
FLuc counter = counter-screen for miR-21 project: firefly luciferase inhibitors or activators. purified FLuc, Km substrates, luminescence inhibition. Potency, µM (series often up to 57.5 µM), inactives show at the highest dose activity change, negative = inhibition, hits mostly inhibitors. AID 588342. hit rate 6.9% among 360,000. P08659;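 further: plate controls were vehicle for no effect and reference inhibitor for full effect; nearly all actives have a fitted effect of over 55% in size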
Target sequence (P08659 whole entry, looked up): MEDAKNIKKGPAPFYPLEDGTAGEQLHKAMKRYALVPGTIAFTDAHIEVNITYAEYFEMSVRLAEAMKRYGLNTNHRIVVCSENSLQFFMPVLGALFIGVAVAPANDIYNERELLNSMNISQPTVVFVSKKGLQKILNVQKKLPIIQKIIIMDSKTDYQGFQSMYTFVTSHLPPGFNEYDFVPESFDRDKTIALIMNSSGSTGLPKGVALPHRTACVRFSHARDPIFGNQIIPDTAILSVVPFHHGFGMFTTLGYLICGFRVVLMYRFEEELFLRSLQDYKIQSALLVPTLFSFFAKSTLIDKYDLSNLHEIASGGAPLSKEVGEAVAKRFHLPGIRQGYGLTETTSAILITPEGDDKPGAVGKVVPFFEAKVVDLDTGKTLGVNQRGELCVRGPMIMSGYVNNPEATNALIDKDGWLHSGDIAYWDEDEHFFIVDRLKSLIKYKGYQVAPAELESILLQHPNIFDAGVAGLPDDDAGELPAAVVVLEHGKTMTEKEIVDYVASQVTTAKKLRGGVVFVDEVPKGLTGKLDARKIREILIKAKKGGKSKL
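Biochemical qHTS of compounds, final roughly 60 µM downward over six points, against 10 nM purified firefly luciferase using Km concentrations of substrates (10 uM D-luciferin, 10 uM ATP) in Tris acetate pH 7.5 buffer; luminescence output.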
SMN2 splice up = enhancers of SMN2 splice variant expression | AID 1458 | HEK293 SMN2-luciferase splicing reporter, luminescence, 30-36 h | hit rate 2.8% among 210,000 | Potency, µM (highest dose often 46.1 µM), for inactives: at the top dose activity change, positive = activation, usual class: activators; further: % of control where 0% means no effect; nearly all actives have a fitted effect of over 55% in size
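qHTS luciferase splicing reporter: luminescence rises when SMN2 exon 7 is included in transfected HEK293 cells. Compound exposure lasted 30-36 h at 37C, with 4.5 mM final sodium butyrate as control, followed by a ONE-Glo read.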
Rab9 promoter act = activators of Rab9 promoter | Huh7 Rab9 promoter-luciferase reporter, luminescence, 24 h | Potency, µM (top dose mostly 9.22 µM), for inactives: top-dose activation, negative = inhibition, most hits filed as activators | hit rate 2.8% among 320,000 | AID 485297; further: % of control where 0% means no effect; nearly all actives have a fitted effect of over 60% in size
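Luminescence read-out: Huh7 cells stably expressing Rab9-luciferase, treated 24 h with compound at 37 °C, then lysed with luciferase reagent for 10 min at ambient before reading.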
NPC1 promoter act = activates the NPC1 promoter; AID 485313; hit rate 2.4% among 320,000; Huh7 NPC1 promoter luciferase reporter, 24 h; Potency, µM (highest dose often 9.22 µM), without a hit: at the highest dose activation, hits mostly activators; further: % of control where 0% means no effect; nearly all actives have a fitted effect of over 60% in size
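Luciferase expression driven by the NPC1 promoter was measured in stably transfected Huh7 cells after a 24 h compound incubation, using a luciferase reagent and a luminescence read.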
ELG1 genotoxic = genotoxicity induction in ELG1-luciferase HEK293T cells | HEK293T ELG1-luciferase reporter, luminescence, 16 h | Potency, µM (series often up to 46 µM), for inactives: at the highest dose activity change, positive = activation, actives largely listed as activators | hit rate 1.3% among 330,000 | AID 504466; further: % of control where 0% means no effect; nearly all actives have a fitted effect of over 60% in size
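Quantitative HTS format in 1536-well plates. HEK293T ELG1-luciferase reporter cells receive test compound and are incubated 16 hr at 37 °C, 5% CO2; ONE-Glo added, 30 min room temperature, then luminescence read.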
* marks the source's active call; other numbers are inactive results; ? = inconclusive; · = no result given; [ ] = another dose, or the depositor's remark. The call rests on the fitted dose curve; in most records, active means well fitted curve in the direction sought with a large enough effect; inconclusive means small, poorly fitted or top-dose-only effect, or another doubt; inactive means no such curve, though single readings can be large; an effect the other way counts as inactive or inconclusive. Potency means the concentration at half of the fitted maximal effect.

SMILES | Luc counter | FLuc counter | SMN2 splice up | Rab9 promoter act | NPC1 promoter act | ELG1 genotoxic
Cc1[nH]c2ccccc2c1C(=O)C(C)OC(=O)c1ccccc1NCCO (stereo not drawn) | · | ? | · | 10.0% | 2.6% | 7.6%
C=CC[C@H](CC(=O)N(CCO)Cc1ccccc1)C(=O)NCCOC(=O)[C@H](CC=C)CC(=O)OC(C)(C)C | · | · | · | · | · | -6.5%
O=C(Nc1cccc(S(=O)(=O)N2CCOCC2)c1)c1ccc(N2CCCC2=O)cc1 | · | ? | · | 1.5% | -2.1% | -1.6%
Cc1cccc(C)c1NC(=O)CN(C)C(=O)C1CC1C (stereo not drawn) | · | -1.2% | · | -0.9% | -1.9% | 1.3%
Cc1c(CCC(=O)N[C@@H](C)C(=O)O)c(=O)oc2c(C)c3oc4c(c3cc12)CCCC4 | · | ? | · | -1.3% | -1.3% | 1.4%
Cc1ccc(NC(=O)Nc2cccnc2)cc1Cl | · | 4.78µM* | · | 27.7% | ? | ?
CCc1ccccc1NC(=O)CNC(=O)c1ccccc1OCc1c(C)noc1C | · | 1.8% | · | 11.1% | -2.4% | -2.4%
CCNC(=S)/N=C(\N)Nc1nc(C)c2cc(C)ccc2n1 | · | 6.01µM* | · | 2.82µM* | 3.55µM* | ?
COc1ccc(/C=C/C(=O)Nc2ccccc2C(=O)O)cc1OC | -0.7% | 0.151µM* | -26.2% | 0.891µM* | 1.41µM* | ?
Cc1ccc(NC(=O)c2ccco2)cc1C | ? | 9.53µM* | 15.8µM* | 3.98µM* | 2.82µM* | ?
COc1c(Cl)cccc1-c1cn2ccc(C)cc2n1 | · | 0.675µM* | · | 0.562µM* | 1.26µM* | ?
CCc1nnc(NS(=O)(=O)c2ccc(N/C=C\C(=O)c3ccc4ccccc4c3)cc2)s1 | 0.0% | ? | -5.5% | -8.3% | 1.3% | 5.6%
COc1ccccc1/C=C(/C#N)C(=O)O | · | -2.8% | · | -2.1% | -2.6% | 2.8%
O=C(COC(=O)CCCSc1nc2ccccc2[nH]1)Nc1ccc(Cl)cc1 | 0.2% | 19µM* | 8.9% | -6.0% | -5.0% | 2.0%
COc1cccc(/C=N/NC(=O)N/N=C/c2cccc(OC)c2O)c1O | · | 4.26µM* | · | -2.9% | -2.2% | -7.5%
COc1ccc2oc(=Nc3ccccc3)c(-c3nc4ccccc4[nH]3)cc2c1 | -7.6% | 6.01µM* | 12.6µM* | ? | ? | 7.31µM*
CC(=O)c1ccc(NC(=O)Nc2ccncc2)cc1 | -0.6% | -26.5% | 15.3% | 20.3% | 1.0% | 12.4%
O=C(Nc1nc2ccccc2s1)c1ccccc1 | ? | 1.69µM* | 3.55µM* | 0.447µM* | 1µM* | 1.03µM*
Nc1nc(-c2cccc(F)c2)cs1 | -6.0% | -9.4% | · | -1.0% | -1.0% | 1.8%
COc1cccc(/C=C/C(=O)Nc2ccc3c(c2)OCCO3)c1OC | -8.2% | 0.757µM* | 2.82µM* | 0.398µM* | 0.398µM* | 1.3µM*
COC(=O)c1cc2oc3ccccc3c2n1CC(=O)Nc1ccc(F)c(Cl)c1 | · | -14.3% | -7.9% | · | · | ·
CCc1nnc(NC(=O)CSc2ccc(-c3ccc(F)cc3)nn2)s1 | -1.7% | 10.7µM* | ? | -3.0% | 2.1% | ?
CCc1ccccc1NC(=O)Cn1c(=O)n(Cc2ccccc2)c(=O)c2c(C)c(C(=O)N(C)C)sc21 | · | -2.8% | · | · | · | ·
O=C(O)c1cc(-c2ccc3ccccc3n2)nc2ccccc12 | · | 0.601µM* | · | 2.82µM* | ? | ?
Cc1ccc(Nc2c3c(nc4ccccc24)CCC3)cc1F | · | -2.3% | -29.7% | · | · | ·
SMILES | Luc counter | FLuc counter | SMN2 splice up | Rab9 promoter act | NPC1 promoter act | ELG1 genotoxic
Cc1cccn2cc(CCNC(=O)c3cccs3)nc12 | · | -18.6% | · | 2.6% | 8.1% | -1.9%
COc1ccc(-c2nc3n(c2C)Cc2ccccc2-3)cc1 | · | 2.39µM* | · | ? | 2.51µM* | 13µM*
N/C(=N\OC(=O)c1ccc(Br)cc1)c1ccccc1 | ? | 0.213µM* | ? | 2.82µM* | 3.16µM* | ?
CCCOC(=O)CSc1ncnc2sc3c(c12)CCC(C)C3 (stereo not drawn) | · | 8.49µM* | -0.8% | · | · | ·
CCOC(=O)c1cc(-c2cc3ccccc3o2)n[nH]1 | -1.4% | 19µM* | 17.8% | 0.3% | 9.6% | 1.1%
Cn1ccc(C(=O)Nc2sc3c(c2C(N)=O)CCCCC3)n1 | · | 0.601µM* | · | 0.501µM* | 1µM* | 0.461µM*
O=C(c1cc(-c2ccc3c(c2)OCO3)on1)N1CCOCC1 | -24.5% | 1.51µM* | 0.501µM* | 0.631µM* | 0.398µM* | 0.581µM*
COc1ccc(/C=N/n2cnnc2SCCO)cc1OC | -5.3% | ? | 13.0% | -3.2% | 4.2% | 15.2%
CCCC(=O)Nc1nc(-c2ccc(OC)cc2)cs1 | 17.1% | ? | ? | ? | 24.1% | ?
O=C(Nc1ccccc1)N1CC=C(c2ccc(F)cc2)CC1 | -8.2% | 23.9µM* | 11.2µM* | 1µM* | 4.47µM* | ?
Nc1ccc2nc(-c3cccc(-c4nc5ccc(N)cc5[nH]4)n3)[nH]c2c1 | · | 9.53µM* | · | 3.1% | 1.2% | -3.9%
COc1ccc(C(c2sc3ncnn3c2O)N2CCN(c3ccccc3F)CC2)cc1OC (stereo not drawn) | -1.7% | 7.57µM* | -26.5% | 1.0% | -0.3% | ?
Cc1ccc(N2C(S)=C(C#N)C(=O)NC2c2ccco2)cc1 (stereo not drawn) | 8.4% | ? | 7.5% | 1.9% | -4.2% | 9.1%
Cc1ccc(CO/N=C/C2=C(Cl)c3ccccc3CC2)cc1 | 0.6% | -19.2% | -8.9% | · | · | ·
COc1ccc(-c2cc(=O)n(-c3nc4ccccc4[nH]3)[nH]2)cc1 | -26.3% | 10.7µM* | ? | ? | 20.8% | ?
CCOc1ccc(S(=O)(=O)Nc2ccc3c(c2)N(C(C)=O)CCC3)cc1 | · | -4.0% | · | · | · | ·
COc1ccc(NC(=S)NC(=O)/C=C/c2ccco2)c(OC)c1 | · | -0.7% | · | 2.3% | 2.2% | -1.7%
CC(=O)Nc1cccc(-c2nc3ccc(NC(C)=O)cc3[nH]2)c1 | -21.3% | 15.1µM* | -16.2% | -4.5% | 4.3% | 0.7%
N/C(=N\OC(=O)CC1CCCCC1)c1cccc(Br)c1 | · | 2.69µM* | · | 16.2% | 14.0% | 15.5%
COc1ccc(C2=CC(=O)C=CC2=O)cc1 | · | 8.49µM* | · | -2.7% | -2.5% | -0.3%
O=C(OCC1COc2ccccc2O1)c1ccccc1F (stereo not drawn) | -6.2% | 6.01µM* | -0.8% | 2.1% | 1.4% | 10.6%
CN1CCC(=NOc2ccc([N+](=O)[O-])cc2)CC1 | -2.9% | ? | · | 1.58µM* | 1.78µM* | ?
COc1cc(CO)c(OC)c([N+](=O)[O-])c1 | · | 0.0% | · | -1.1% | -2.3% | -0.8%
